Experimental data from PubChem BioAssay (EPA / NIEHS).
Some structures have more than one record in an assay (separate samples or runs), and their calls can disagree. Activity calls are given as the source filed them. The calls were made as follows: active = hit-call score of the fitted dose curve at least 0.9, where 1 is the maximum; inactive = score below 0.9.

Columns and labels:
[1] = read-out: Macrophage colony-stimulating factor (MCSF), CSF1 (gene 1435); assay: BSK_LPS_MCSF: BioMAP Diversity Plus: LPS Assay for Macrophage colony-stimulating factor (MCSF) Biomarker Activity (AID 2283083); conditions: primary human HUVEC with PBMC; actives raise or lower the signal
Method in brief: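 HUVEC–PBMC co-culture, M-CSF measured by ELISA 24 h after chemical dosing. Fitted in both directions relative to DMSO as negative control; overt cytotoxicity assessed by SRB total-protein staining in parallel cultures.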

[2] = read-out: Tissue Factor, F3 (gene 2152); assay: BSK_LPS_TissueFactor: BioMAP Diversity Plus: LPS Assay for Tissue Factor Biomarker Activity (AID 2283084); conditions: primary human HUVEC with PBMC; actives raise or lower the signal
Method in brief: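 Human umbilical vein endothelial cells co-cultured with PBMC were dosed with compound. Cell-surface CD142 was measured by ELISA 24 h later. Activity was fitted bidirectionally against DMSO, with SRB total-protein staining in parallel cultures for cytotoxicity.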

[3] = read-out: Tumor necrosis factor (Homo sapiens) (UniProt P01375); assay: BSK_LPS_TNFa: BioMAP Diversity Plus: LPS Assay for Tumour Necrosis Factor alpha (TNFa) Biomarker Activity (AID 2283085); conditions: primary human HUVEC with PBMC; actives raise or lower the signal
Method in brief: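 Human umbilical vein endothelial cells co-cultured with PBMC were exposed to test chemical and TNFa measured by ELISA 24 h after dosing. Bidirectional curve fitting was done relative to DMSO as negative control and baseline.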

CD38, CD38 (gene 952) = assay: BSK_SAg_CD38: BioMAP Diversity Plus: SAg Assay for CD38 Biomarker Activity (AID 2283087); conditions: primary human HUVEC with PBMC; actives raise or lower the signal
Method in brief: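 Fluorescence ELISA of cell-surface CD38 served as the read-out, with either increase or decrease fitted against DMSO controls. Cells were a human umbilical vein endothelium plus PBMC co-culture under SEB/TSST-1 stimulation, measured 24 h after dosing.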

CD40, CD40 (gene 958) = assay: BSK_SAg_CD40: BioMAP Diversity Plus: SAg Assay for CD40 Biomarker Activity (AID 2283088); conditions: primary human HUVEC with PBMC; actives raise or lower the signal
Method in brief: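 HUVEC plus PBMC co-culture, superantigen-activated, with CD40 read by ELISA 24 h after dosing. Curves fitted in both directions against DMSO. Overt cytotoxicity checked by parallel SRB total-protein staining.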

CD69, CD69 (gene 969) = assay: BSK_SAg_CD69: BioMAP Diversity Plus: SAg Assay for CD69 Biomarker Activity (AID 2283089); conditions: primary human HUVEC with PBMC; actives raise or lower the signal;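 as to AC50: cell surface CD69 protein quantified by ELISA with fluorescence detection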
Method in brief: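 Primary human vascular co-culture (umbilical vein endothelium with peripheral blood mononuclear cells) exposed to test chemical for 24 h. CD69 levels quantified by fluorescence ELISA; DMSO served as negative control for bidirectional fitting.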

[4] = read-out: Monocyte Chemoattractant Protein-1 (MCP1), CCL2 (gene 6347); assay: BSK_SAg_MCP1: BioMAP Diversity Plus: SAg Assay for Monocyte Chemoattractant Protein-1 (MCP1) Biomarker Activity (AID 2283090); conditions: primary human HUVEC with PBMC; actives raise or lower the signal
Method in brief: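 MCP-1 levels in the endothelial–PBMC SAg co-culture were quantified by ELISA at 24 h post-dosing; both increases and decreases versus DMSO scored. Cytotoxicity monitored by SRB total protein in parallel cultures.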

[5] = read-out: E-selectin (Homo sapiens) (UniProt P16581); assay: BSK_SAg_Eselectin: BioMAP Diversity Plus: SAg Assay for Eselectin Biomarker Activity (AID 2283091); conditions: primary human HUVEC with PBMC; actives raise or lower the signal
Method in brief: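 Human umbilical vein endothelial cells co-cultured with peripheral blood mononuclear cells, SAg system. E-selectin is measured by ELISA 24 h after dosing and fitted bidirectionally against DMSO. Cytotoxicity is checked by SRB staining of parallel cultures.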

[6] = read-out: Monokine induced gamma interferon (MIG), CXCL9 (gene 4283); assay: BSK_SAg_MIG: BioMAP Diversity Plus: SAg Assay for Monokine induced gamma interferon (MIG) Biomarker Activity (AID 2283092); conditions: primary human HUVEC with PBMC; actives raise or lower the signal
Method in brief: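 Endothelial cells and PBMC were co-cultured, exposed to test chemicals, and sampled 24 h later. MIG was measured by ELISA, and responses were fitted in both directions relative to DMSO.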

[7] = BSK_SAg_PBMCCytotoxicity: PBMC Cytotoxicity Assessment in the BioMAP Diversity Plus: SAg Assay (AID 2283093); conditions: primary human HUVEC with PBMC;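 also: PBMC viability measured as Alamar Blue reduction fluorescence at 546/580 nm; fitted both ways against DMSO so a hit may be loss or gain of signal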;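 as to AC50: PBMC superantigen activated with SEB plus TSST-1 one hour after compound addition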
Method in brief: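 HUVEC/PBMC co-culture; PBMC exposed to chemical 1 h before SEB and TSST-1 activation (20 ng/mL each), incubated 90 h, then Alamar Blue 6 h, fluorescence 546/580 nm. Bidirectional fit versus DMSO baseline.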

[8] = read-out: Interleukin-8 (IL8), CXCL8 (gene 3576); assay: BSK_SAg_IL8: BioMAP Diversity Plus: SAg Assay for Interleukin-8 (IL8) Biomarker Activity (AID 2283094); conditions: primary human HUVEC with PBMC; actives raise or lower the signal
Method in brief: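 Human umbilical vein endothelial cells co-cultured with peripheral blood mononuclear cells; IL-8 measured by ELISA 24 h after chemical dosing. Bidirectional concentration-response fitting used DMSO as negative control and activity baseline.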

[9] = BSK_SAg_Proliferation: Cell Proliferation Assessment in the BioMAP Diversity Plus: SAg Assay (AID 2283095); conditions: primary human HUVEC with PBMC;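 also: relative cell number as total protein by SRB absorbance in sub-confluent culture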
Method in brief: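 Human umbilical vein endothelial cells co-cultured with peripheral blood mononuclear cells; total protein measured by sulforhodamine B staining (0.1% SRB after 10% TCA fixation), absorbance at 560 nm, at 96 h. Bidirectional fit against DMSO baseline.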

[10] = BSK_SAg_SRB: Viability Assessment in the BioMAP Diversity Plus: SAg Assay (AID 2283096); conditions: primary human HUVEC with PBMC;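 also: cells read one day after compound addition; hits may be either gain or loss of signal compared with DMSO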
Method in brief: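 Human umbilical vein endothelial cells co-cultured with PBMC, read 24 h after compound dosing. Total protein measured by sulforhodamine B staining (0.1% SRB after 10% TCA fixation, absorbance 560 nm); bidirectional fit versus DMSO baseline.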

[11] = BSK_LPS_PGE2: BioMAP Diversity Plus: LPS Assay for Prostaglandin E2 (PGE2) Biomarker Activity (AID 2283082); conditions: primary human HUVEC with PBMC; actives raise or lower the signal
Method in brief: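 HUVEC plus PBMC co-culture stimulated with LPS; secreted PGE2 quantified by ELISA 24 h after chemical dosing. Activity fitted bidirectionally against DMSO as negative control and baseline; parallel SRB total-protein staining served as cytotoxicity check.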

[12] = read-out: Vascular cell adhesion molecule 1 (VCAM1), VCAM1 (gene 7412); assay: BSK_LPS_VCAM1: BioMAP Diversity Plus: LPS Assay for Vascular cell adhesion molecule 1 (VCAM1) Biomarker Activity (AID 2283086); conditions: primary human HUVEC with PBMC; actives raise or lower the signal
Method in brief: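 Human umbilical vein endothelial cells co-cultured with peripheral blood mononuclear cells under LPS stimulation were exposed to test chemical for 24 h. VCAM-1 levels were then measured by ELISA, with bidirectional curve fitting relative to DMSO as negative control and baseline.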

Measured: AC50

Chain of E-selectin (Homo sapiens) (P16581 whole entry, looked up): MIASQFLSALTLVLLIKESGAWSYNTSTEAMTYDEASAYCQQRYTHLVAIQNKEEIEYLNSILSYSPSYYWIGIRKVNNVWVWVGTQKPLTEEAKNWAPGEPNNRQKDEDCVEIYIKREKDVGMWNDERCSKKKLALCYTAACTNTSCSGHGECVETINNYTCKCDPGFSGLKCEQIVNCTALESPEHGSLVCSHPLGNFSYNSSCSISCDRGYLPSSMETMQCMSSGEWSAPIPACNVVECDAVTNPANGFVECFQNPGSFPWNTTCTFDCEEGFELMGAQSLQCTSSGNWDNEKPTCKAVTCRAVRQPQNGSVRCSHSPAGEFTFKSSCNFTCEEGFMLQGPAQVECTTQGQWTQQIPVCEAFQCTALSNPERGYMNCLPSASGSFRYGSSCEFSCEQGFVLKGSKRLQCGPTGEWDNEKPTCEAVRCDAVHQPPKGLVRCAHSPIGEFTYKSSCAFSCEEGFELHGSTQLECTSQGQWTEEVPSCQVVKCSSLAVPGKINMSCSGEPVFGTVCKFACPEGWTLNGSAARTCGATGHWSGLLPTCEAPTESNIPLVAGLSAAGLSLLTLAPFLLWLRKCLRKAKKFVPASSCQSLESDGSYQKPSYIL
Chain of Tumor necrosis factor (Homo sapiens) (P01375 whole entry, looked up): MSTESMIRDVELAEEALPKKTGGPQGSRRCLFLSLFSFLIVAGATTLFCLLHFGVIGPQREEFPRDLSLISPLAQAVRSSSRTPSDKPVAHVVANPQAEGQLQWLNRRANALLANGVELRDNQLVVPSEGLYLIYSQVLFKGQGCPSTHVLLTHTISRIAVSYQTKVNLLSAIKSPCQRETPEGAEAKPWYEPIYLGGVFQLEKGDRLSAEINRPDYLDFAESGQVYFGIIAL

CC1CCC(C(C)CS)CC1S (stereo not drawn)
active: [1] 36.4 µM | [2] 30.9 µM | CD38, CD38 (gene 952) 32.8 µM | CD40, CD40 (gene 958) 31.6 µM | CD69, CD69 (gene 969) 30.8 µM | [4] 32.6 µM | [5] 30.8 µM | [6] 34.6 µM | [8] 20 µM | [10] 30.7 µM
inactive: [3] | [7] | [9]

CCCCCCCCCC=O
active: CD38, CD38 (gene 952) 29.3 µM | CD69, CD69 (gene 969) 29.9 µM | [5] 33.6 µM
not listed: [12]
inactive: all other assays above

Cc1cc(C2(c3cc(C)c(O)cc3C)OS(=O)(=O)c3ccccc32)c(C)cc1O
active: [7] 27.3 µM
inactive: [1] | [2] | [3] | CD38, CD38 (gene 952) | CD40, CD40 (gene 958) | CD69, CD69 (gene 969) | [4] | [5] | [6] | [7] | [8] | [9] | [10]

Cc1ccc(O)c(C(C)(C)C)c1
active: [1] 36.9 µM | [2] 30.4 µM | [3] 34.8 µM | [12] 36.8 µM | CD38, CD38 (gene 952) 37 µM | CD40, CD40 (gene 958) 35.5 µM | CD69, CD69 (gene 969) 30.9 µM | [4] 36.6 µM | [5] 37.5 µM | [6] 38.1 µM | [7] 35.8 µM | [8] 32.8 µM | [9] 32 µM | [10] 31.9 µM

CC(C)c1ccc(C(C)C)cc1
not listed: [11] | [12]
inactive: all other assays above

C=CCOC(=O)CCC1CCCCC1
active: [2] 1.01 µM
inactive: [1] | [2] | [3] | [12] | CD38, CD38 (gene 952) | CD40, CD40 (gene 958) | CD69, CD69 (gene 969) | [4] | [5] | [6] | [7] | [8] | [9] | [10]
